Measured values as given in PubChem BioAssay (NCATS).
Records with an inconclusive call do not appear. Activity calls are given as the source filed them. The call rests on the fitted dose curve; in most records, active means well fitted cell-killing curve with a large enough effect; inconclusive means small, poorly fitted or top-dose-only effect; inactive means flat fitted curve, though single readings scatter.

Experiment: Cellular viability qHTS for adrenocortical cancer (ACC) cell line SW-13 (AID 1963989); further: nearly all actives have a fitted effect of over 65% in size;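 on activity (max response): cells grown in serum-free medium with ITS supplement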
Settings: SW-13 ACC cells viability, CellTiter-Glo, 48 h; activity (max response): active compounds read low
Text: PI: Naris Nilubol, MD Surgical Oncology Program, National Cancer Institute (NCI) National Institute of Health (NIH), Bethesda, Maryland Adrenocortical cancer (ACC) is a rare malignancy with poor survival outcomes and few treatment options. Currently, mitotane is the only FDA-approved therapy for ACC. Although adjuvant radiation therapy is rarely utilized, it has the potential to improve survival in select cases. Through a quantitative high-throughput drug screen (qHTS), we identified auranofin (AF), a thioredoxin reductase (TXNRD) inhibitor, as a promising candidate drug. This study aims to evaluate whether AF can enhance the efficacy of radiation therapy in the treatment of ACC. Two human ACC cell lines, SW-13 and NCI-H295R, were screened using the National Center for Advancing Translational Sciences (NCATS) Pharmaceutical Collection (NPC) and the Mechanism Interrogation PlatE (MIPE) library (~4,991 compounds). CellTiter-Glo (Cat # G7570, Promega, Madison, WI) was utilized to measure cell viability. Described herein are the results of the corresponding viability assay.
PROTOCOL TABLE (as described by Inglese J, Shamu CE and Guy RK. 2007) SEQUENCE No. (e.g., 1, 2, 3, etc.); […] (e.g., Cells, Incubation, Reagent, etc.); VALUE; DESCRIPTION. 1; Cells; 5 uL; white, solid-bottom, 1536-well tissue-culture treated plates. 2; Time; overnight culture at 37C with 5% CO2. 3; Compounds and control; 23 nL; Kalypsis pin tool (Wako USA) equipped with a 1536-well pin head to transfer to the assay plates. 4; Time; 48 hours; 37C with 5% CO2. 5; Reagent; 4 uL; CellTiter-Glo luminescent substrate mix. 6; Time; 20 min at room temperature. 7; Detection; Luminescence; ViewLux plate reader NOTES (numbers refer to Sequence numbers above) 1. SW13 cells were harvested from a T175 flask and resuspended in ITS-supplemented DMEM serum-free medium at a concentration of 300 000 cells/mL. Then 5 uL of resuspended cells were dispensed into each well of white, solid-bottom, 1536-well tissue-culture-treated plates using a multidrop combi dispenser. The plates were covered with stainless steel gasket lids. 2-3. The plates were cultured overnight at 37C with 5% CO2. Twenty-three nL of compounds (eight selected concentrations from the NPC / MIPE) or positive control (10 mM stock of bortezomib) in DMSO was transferred to each well of the assay plate using a pin tool (Kalypsys, San Diego, CA, USA). The final concentration of the compounds in the 5 uL assay volume ranged from 0.5 nM to 46 uM. 4-6. After 48 hours of incubation at 37C and 5% CO2, 4 uL of CellTilter-Glo luminescent substrate mix (Promega, Madison, WI, USA) was added to each well. Then the plates were incubated for 20 minutes at room temperature. 7. After incubation, luminescence was measured using a ViewLux plate reader (PerkinElmer, Waltham, MA, USA) with a clear filter was used to measure the number of metabolically competent cells. To determine compound activity in the qHTS assay, the titration-response data for each sample was plotted and modeled by a four-parameter logistic fit yielding IC50 and efficacy (maximal response) values. […] REFERENCES: Inglese J, Shamu CE and Guy RK, Reporting data from high throughput screening of small molecule libraries, Nature Chemical Biology, 2007, 3(8): 438-441. doi.org/10.1038/nchembio0807-438.
On the % scale 0 is the no-effect control and ±100 the full control effect.

SMILES | activity (max response) | Potency
COc1ccc(-n2c(SCCCN3C(=O)c4cccc5cccc(c45)C3=O)nnc2-c2ccncc2)cc1 | -14.9% (inactive) | –
O=C(CCCN1CCN(c2ccccn2)CC1)c1ccc(F)cc1 | -12.5% (inactive) | –
COc1ccc2c(c1)C(=O)N(CCc1ccc(S(=O)(=O)NC(=O)NC3CCCCC3)cc1)C(=O)C2(C)C | -10.4% (inactive) | –
O=C(O)c1c(O)c(-c2ccccc2)nc2ccccc12 | 3.37% (inactive) | –
CCCCN(CCCC)C(C(N)=O)c1ccc(OC)cc1 (centres undefined) | 14.1% (inactive) | –
C=C[C@@H]1CN2CCC1C[C@H]2[C@H](O)c1ccnc2ccc(OC)cc12 (some centres undefined) | 5.73% (inactive) | –
Nc1n[n+]([O-])c2ccccc2[n+]1[O-] | -11.6% (inactive) | –
COc1ccc([C@@H]2Sc3ccccc3NC(=O)[C@@H]2O)cc1 | – | 7.31 µM (active)
CCc1cc(Nc2nccc(-c3c(-c4ccc(OC)c(C(=O)Nc5c(F)cccc5F)c4)nc4ccccn34)n2)c(OC)cc1N1CCC(N2CCN(S(C)(=O)=O)CC2)CC1 | -11.3% (inactive) | –
O=C(Cc1ccccc1)Nc1nnc(CCSCCc2nnc(NC(=O)Cc3ccccc3)s2)s1 | 11.1% (inactive) | –
COc1ccc2cc(CCC(C)=O)ccc2c1 | 2.06% (inactive) | –
C[C@H]1CN(C2COC2)CCN1c1ccc(Nc2cc(-c3ccnc(N4CCn5c(cc6c5CC(C)(C)C6)C4=O)c3CO)cn(C)c2=O)nc1 | 10.6% (inactive) | –
CN(C(=O)CCCOc1ccc2[nH]c(=O)ccc2c1)C1CCCCC1 | -3.83% (inactive) | –
N[C@H](C(=O)O)[C@@H](O)c1ccc(O)c(O)c1 | 16% (inactive) | –
C/C=C(/C(=C/C)c1ccc(OC(C)=O)cc1)c1ccc(OC(C)=O)cc1 | – | 18.4 µM (active)
C=CC[N+]1([C@H]2C[C@H]3[C@@H]4CC[C@H]5C[C@H](O)[C@@H](N6CCOCC6)C[C@]5(C)[C@H]4CC[C@]3(C)[C@H]2OC(C)=O)CCCC1 | -12.6% (inactive) | –
CC(C)NC[C@@H](O)COc1cccc2ccccc12 | -19.3% (inactive) | –
CCn1c(=O)c2c(nc(/C=C/c3ccc(OC)c(OC)c3)n2C)n(CC)c1=O | -21.5% (inactive) | –
O=C(CCBr)N1CCN(C(=O)CCBr)CC1 | -6.49% (inactive) | –
C[C@H](N)C(=O)N[C@@H](C)C(=O)NC1[C@H]2CN(c3nc4c(cc3F)c(=O)c(C(=O)O)cn4-c3ccc(F)cc3F)C[C@@H]12 (some centres undefined) | -13.3% (inactive) | –
CCC(=O)Oc1ccc2c(c1)CC[C@@H]1[C@@H]2CC[C@@]2(C)[C@H]1C[C@@H](OC(=O)CC)[C@@H]2OC(=O)CC | 0.953% (inactive) | –
CC(=C(CCOC(=O)C(C)C)SSC(CCOC(=O)C(C)C)=C(C)N(C=O)Cc1cnc(C)nc1N)N(C=O)Cc1cnc(C)nc1N | 9% (inactive) | –
Cc1c(Cl)cccc1S(=O)(=O)Nc1nc(CCN2CCOCC2=O)cs1 | 12.4% (inactive) | –
Cn1cc(C(=O)[C@@H]2CCc3nc[nH]c3C2)c2ccccc21 | -8.02% (inactive) | –
